Screening results: PubChem, National Center for Advancing Translational Sciences (NCATS)
RE007 growth inh: less growth of the S. pombe RE007 Vpr strain; S. pombe RE007 Vpr strain, BacTiter-Glo ATP luminescence, 24 h; Potency, µM (titrated, usually from 92.2 µM), for the others: top-dose activity change, negative = less growth, hits mostly inhibitors; actives 0.21% (n = 360,000); AID 651644; active means well fitted falling curve with a large enough effect; inconclusive means small, poorly fitted or top-dose-only effect; inactive means no such curve, though single readings can be large or run the other way; further: on the % scale 0 is the no-effect control and ±100 the full control effect; nearly all actives have a fitted effect of over 50% in size
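Fission yeast RE007 carrying one integrated HIV-1 vpr copy, seeded at OD 0.01 in PMG+AL medium with 23 nL pinned compound. Grown 24 h at 30 degrees; viability read by BacTiter-Glo luminescence after 5 min.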
Tb PYK inh: blocks Trypanosoma brucei pyruvate kinase. Potency, µM (titrated, usually from 76.8 µM), without a hit: top-dose activity, negative = inhibition, hits mostly inhibitors. actives 0.12% (n = 410,000). Q57TT1. TbPYK enzyme, Kinase-Glo Plus ATP luminescence, 45 min. AID 624173; further: on the % scale 0 is the no-effect control and ±100 the full control effect; nearly all actives have a fitted effect of over 50% in size
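T. brucei PYK with substrate was exposed to pin-transferred compounds across a concentration series, then started with 130 uM ADP (final). After 45 min at room temperature, Kinase-Glo Plus luminescence was read, normalized and curve-fitted.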
NS1 function inh: blocks influenza NS1 protein function | Potency, µM (doses to about 46.1 µM), for the others: top-dose activity, positive = more growth | actives 0.4% (n = 270,000); calls by dose curve; further: actives are rising curves; nearly all actives have a fitted effect of over 50% in size
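In this qHTS, NS1 from influenza A is expressed in budding yeast, where it slows growth. Cells are switched from glucose to 2% galactose medium (pH 6.0, -URA), treated with compound, and growth recovery is read at OD600.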
LmPK inh: blocks Leishmania mexicana pyruvate kinase activity. purified LmPK, Kinase-Glo ATP luminescence, 1 h. Potency, µM (series often up to 57.5 µM), inactives show top-dose activity change, negative = inhibition, hits mostly inhibitors. actives 0.37% (n = 290,000). AID 1721; further: on the % scale 0 is the no-effect control and ±100 the full control effect
Target sequence (Q27686 whole entry, looked up): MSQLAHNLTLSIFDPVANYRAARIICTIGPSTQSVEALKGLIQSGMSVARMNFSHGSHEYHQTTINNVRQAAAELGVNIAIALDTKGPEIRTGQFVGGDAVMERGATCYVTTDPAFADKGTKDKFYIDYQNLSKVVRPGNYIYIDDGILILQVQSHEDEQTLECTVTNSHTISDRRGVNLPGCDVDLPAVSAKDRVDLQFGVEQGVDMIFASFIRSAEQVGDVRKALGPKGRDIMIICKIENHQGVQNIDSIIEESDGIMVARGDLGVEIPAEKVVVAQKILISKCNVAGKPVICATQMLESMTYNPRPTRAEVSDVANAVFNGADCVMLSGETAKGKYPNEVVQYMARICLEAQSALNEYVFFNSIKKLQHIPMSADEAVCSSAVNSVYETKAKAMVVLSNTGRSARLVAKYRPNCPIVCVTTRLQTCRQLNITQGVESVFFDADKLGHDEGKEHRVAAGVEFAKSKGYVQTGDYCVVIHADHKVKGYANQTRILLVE
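Kinase-Glo luminescence read after 1 h RT reaction of 0.1 nM LmPK with 0.5 mM PEP and 0.1 mM ADP. Activity scaled between uninhibited and enzyme-free controls.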
SARS PLP yeast: SARS-CoV PLP inhibition in yeast; actives 0.19% (n = 330,000); S. cerevisiae expressing SARS-CoV PLpro, growth rescue; Potency, µM (doses to about 32.9 µM), for inactives: at the highest dose activity, positive = growth rescue, most hits filed as activators; AID 485353; calls by dose curve; further: 0% is about no effect; nearly all actives have a fitted effect of over 55% in size
Sm TGR block: inhibitors of Schistosoma mansoni thioredoxin glutathione reductase | Q962Y6 | purified TGR, DTNB reduction, TNB absorbance 405 nm | Potency, µM (titrated, usually from 114 µM), without a hit: top-dose activity change, negative = inhibition, actives largely listed as inhibitors | actives 3% (n = 360,000) | AID 485364; further: on the % scale 0 is the no-effect control and ±100 the full control effect; nearly all actives have a fitted effect of over 60% in size
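TGR 20 nM + NADPH 100 uM (dispensed conc.), cpd preinc 15 min RT; start with NADPH (500 uM addition) then DTNB (15 mM addition). Kinetic TNB absorbance, 405 nm filter. Four-parameter Hill fit across titration.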
Starred values were filed as active, the others as inactive. This is a sample that favours compounds with a hit; in the whole collection about 3.3% have one here. Unless noted, the call rests on the fitted dose curve; in most records, active means well fitted curve in the direction sought with a large enough effect; inconclusive means small, poorly fitted or top-dose-only effect, or another doubt; inactive means no such curve, though single readings can be large; an effect the other way counts as inactive or inconclusive. Potency means the concentration at half of the fitted maximal effect.

`O=C(CSc1nc2nccnc2c(=O)n1CCc1c[nH]c2ccccc12)Nc1ccccc1` gave Tb PYK inh 6% and Sm TGR block -8%.
For COc1cc(/C=C2/CC/C(=C/c3ccc(O)c(OC)c3)C2=O)ccc1O the results were RE007 growth inh 21%, Tb PYK inh -6%, NS1 function inh inconclusive, LmPK inh 0%, SARS PLP yeast -1% and Sm TGR block 45µM*.
For Cc1[nH]n(-c2ccc([N+](=O)[O-])cc2)c(=O)c1C=NCCN1CCN(C(=O)c2ccc(Br)cc2)CC1 the results were RE007 growth inh 7.1µM*, Tb PYK inh -6%, NS1 function inh 0%, LmPK inh -25%, SARS PLP yeast -28% and Sm TGR block -1%.
Cc1ccc(S(=O)(=O)Cc2ccc(C(=O)N3CCC4(CC3)OCCO4)o2)cc1 was read as RE007 growth inh 0%, Tb PYK inh 4%, NS1 function inh 10%, LmPK inh 4%, SARS PLP yeast 1% and Sm TGR block 22µM*.
Cc1onc(-c2ccccc2)c1-c1n[nH]c(=S)n1-c1ccccc1Cl was read as RE007 growth inh -7%, Tb PYK inh inconclusive, NS1 function inh -26%, LmPK inh 18µM*, SARS PLP yeast -3% and Sm TGR block -1%.
`CCN1C(C(=O)c2ccccc2)=C(OC(=O)COc2ccc(C)cc2)c2ccccc2S1(=O)=O` gave Tb PYK inh 7% and Sm TGR block 10µM*.
For COc1cccc(CNC(=O)c2ccc(-c3nc(CS(=O)(=O)c4ccccc4)c(C)o3)cc2)c1 the results were Tb PYK inh -2% and Sm TGR block 28µM*.
`COc1cc2c(cc1O)CCC1C2CC[C@]2(C)[C@@H](O)CC[C@@H]12` (stereo partly specified) gave NS1 function inh -33%.
Screening CC(C(=O)N1CCCC1)N(C)CC(=O)Nc1cccc(F)c1 (stereo unspecified) returned RE007 growth inh -14%, Tb PYK inh 4%, SARS PLP yeast 0% and Sm TGR block 8.9µM*.
O=C(C#Cc1ccccc1)c1cccc([N+](=O)[O-])c1 was read as RE007 growth inh inconclusive, Tb PYK inh -17%, NS1 function inh -129%, LmPK inh -6%, SARS PLP yeast -51% and Sm TGR block 0.25µM*.
For CNc1c(NS(=O)(=O)c2ccc(Cl)s2)c(=O)oc2ccccc12 the results were RE007 growth inh 21%, Tb PYK inh -4%, NS1 function inh 6%, LmPK inh 1%, SARS PLP yeast -2% and Sm TGR block 1%.
For O=C1CC(N2CCC(c3nc4ccccc4o3)CC2)C(=O)N1 (stereo unspecified) the results were RE007 growth inh -21%, Tb PYK inh -1%, NS1 function inh 3%, LmPK inh -5%, SARS PLP yeast -1% and Sm TGR block 35µM*.
Screening COc1ccc(C=C2C=C(C(C)(C)C)C(=O)C(C(C)(C)C)=C2)cc1OC returned RE007 growth inh 2%, Tb PYK inh 4%, NS1 function inh -16%, LmPK inh 1%, SARS PLP yeast 0% and Sm TGR block 4.5µM*.
For COc1ccccc1NC(=O)CSc1nc(-c2cccc(Cl)c2)nc2c1Cc1c(CO)cnc(C)c1O2 the results were Tb PYK inh 1% and Sm TGR block 20µM*.
NC(C(=O)O)C(O)c1ccc(O)c(O)c1 (stereo unspecified) was read as Tb PYK inh -4%.
`CCOc1cc(C(=S)N2CCCC2)ccc1OC` gave RE007 growth inh -3%, Tb PYK inh 3%, NS1 function inh -3%, LmPK inh 5%, SARS PLP yeast 0% and Sm TGR block -19%.
`O=[N+]([O-])c1ccc2c(c1)N([O-])C1(CCCCC1)[N+]2=O` gave RE007 growth inh 5%, Tb PYK inh inconclusive, NS1 function inh 11%, LmPK inh -28%, SARS PLP yeast 0% and Sm TGR block 2.8µM*.
CC(C)[C@H](CN(N=O)[C@@H](Cc1ccccc1)CN(C)N=O)N(CCc1ccccc1)N=O was read as RE007 growth inh 5%, Tb PYK inh -3%, NS1 function inh 1%, LmPK inh 7%, SARS PLP yeast 0% and Sm TGR block 29%.
`CCOC(=O)C1=Nc2ccccc2/C1=C\c1c(O)n(C)c(=O)n(C)c1=O` gave RE007 growth inh 6%, Tb PYK inh -7%, NS1 function inh -4%, LmPK inh -2%, SARS PLP yeast 0% and Sm TGR block -7%.
`Nc1c(C(=O)Nc2ccc(OC(F)(F)F)cc2)nnn1Cc1ccccc1` gave Tb PYK inh 0% and Sm TGR block -5%.
For C/C(=N/NC(=O)Cc1cccn1C)c1ccccc1 the results were RE007 growth inh -8%, Tb PYK inh -3%, NS1 function inh 9%, LmPK inh -2%, SARS PLP yeast -5% and Sm TGR block 6%.
`Clc1nccnc1N/N=C/c1ccc(Br)cc1` gave RE007 growth inh -27%, Tb PYK inh inconclusive, NS1 function inh -18%, LmPK inh 18µM*, SARS PLP yeast -5% and Sm TGR block -27%.
COc1ccc(C2N(C(=O)c3ccccc3)CCN2C(=O)c2ccc(C)cc2)cc1 (stereo unspecified) was read as RE007 growth inh 1%, Tb PYK inh 7%, NS1 function inh 1%, LmPK inh 5%, SARS PLP yeast -5% and Sm TGR block 3%.
COC(=O)c1ccc(N2C(=O)CC(N(C)Cc3ccccc3)C2=O)cc1 (stereo unspecified) was read as RE007 growth inh 6.3µM*, Tb PYK inh -5%, NS1 function inh -135%, LmPK inh 0%, SARS PLP yeast -13% and Sm TGR block -4%.
Screening CCCn1nnc(NC(=S)NC(=O)/C=C/c2ccco2)n1 returned RE007 growth inh -2%, Tb PYK inh -25%, NS1 function inh 16%, LmPK inh 17%, SARS PLP yeast 3% and Sm TGR block 7.1µM*.
Cc1cc(=O)[nH]c2nnc(SCC(N)=O)n12 was read as Tb PYK inh -13% and Sm TGR block 14%.
`COc1ccc(C(=O)Nc2ccccc2C(=O)N/N=C/c2ccco2)cc1` gave RE007 growth inh 18µM*, Tb PYK inh inconclusive, NS1 function inh 9%, LmPK inh 25µM*, SARS PLP yeast -55% and Sm TGR block 3%.
